# Test results taken from PubChem BioAssay AID492956 (The Scripps Research Institute Molecular Screening Center, 2010).
# Out of some 340,000 compounds screened, about 3,300 (0.97%) were called active.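 Rule for the calls: active = inhibition above the mean over all tested compounds plus 3 SD (cut at about 30% in these data); inactive = the rest.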 The sample as a whole holds a higher share of actives than the screen did.
# Target: Platelet-activating factor acetylhydrolase 2, cytoplasmic (Homo sapiens) (UniProt Q99487)
# Experiment: inhibition of cytoplasmic PAF acetylhydrolase 2 – biochemical, fluorescence polarization, human, primary screen (AID 492956);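 note: inhibitors block probe labeling of enzyme so polarization drops; 0% = enzyme with DMSO and 100% = wells lacking PAFAH2 protein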
# Settings: recombinant PAFAH2, FP-rhodamine activity probe, at 3.39 µM, hits give high values
row,Structure (SMILES),inhibition
1,COC(=O)c1cc(NC(=O)Cc2ccccc2[N+](=O)[O-])ccc1Cl,0.54% (inactive)
2,Cc1c(CN2CCC(CO)(CCOc3ccccc3)CC2)[nH]c2ccc(Cl)cc12,-1.75% (inactive)
3,Cc1ccc(NC(=S)Nc2ncccc2C)c(C)c1,-4.32% (inactive)
4,O=C(/C=C/c1cccs1)c1cc(Cl)ccc1OC(=O)N1CCOCC1,72.8% (active)
5,O=C(Nc1ccc(S(=O)(=O)N2CCCCC2)cc1)C1CC(=O)N(c2ccc(F)cc2)C1 (stereo unspecified),-0.7% (inactive)
6,Clc1ccccc1CSc1nnc(-c2ccco2)c(-c2ccco2)n1,62.2% (active)
7,COc1ccc(-c2nc3c(s2)CCc2onc(-c4ccc(Br)cc4)c2-3)cc1,-1.79% (inactive)
8,COc1ccc(S(=O)(=O)NCC(=O)NCc2cc(=O)n(C)c(=O)n2C)cc1F,-4.5% (inactive)
9,O=c1oc(-c2ccccc2NS(=O)(=O)c2ccc(Cl)cc2)nc2ccccc12,82.1% (active)
10,CC(C)CNC(=O)COC(=O)/C=C/c1ccco1,69% (active)
11,CC(=O)Nc1cccc(C(=O)OCC(=O)NCc2cc(C)c(O)c(C)c2)c1,7.09% (inactive)
12,COc1ccc(NC(=O)c2cccc(Cl)c2)c[n+]1[O-],-0.76% (inactive)
13,CCOc1ncccc1C(=O)OCC(=O)Nc1cccc(S(=O)(=O)N2CCCCCC2)c1,60% (active)
14,CCC(=O)N(Cc1ccccc1)c1ccccn1,-1.23% (inactive)
15,CCOC(=O)C1CCCN(C(=O)c2ccc(C)c(S(=O)(=O)N3CCCCC3)c2)C1 (stereo unspecified),3.86% (inactive)
16,O=C(NCc1ccccc1)C1C(=O)N(Cc2ccccc2)C(=O)C1C1(O)CCCC1 (stereo unspecified),3.41% (inactive)
17,CC(=O)Cn1cnc2c(cnn2-c2ccccc2)c1=O,-0.98% (inactive)
18,CC1CC(C)CN(C(=O)COC(=O)c2ccc3ncsc3c2)C1 (stereo unspecified),9.71% (inactive)
19,Cc1ccc(C)c(NC(=O)C2Cc3ccccc3CN2C(=O)OCc2ccccc2)c1 (stereo unspecified),5.89% (inactive)

row,Structure (SMILES),inhibition
1,CN(CC(=O)Nc1cccc(F)c1)C(=O)CC1CCCC1,0.25% (inactive)
2,Cc1ccc(NC(=O)COC(=O)CNC(=O)c2ccc(Cl)cc2Cl)cc1S(=O)(=O)N1CCOCC1,-3.69% (inactive)
3,O=C(O)CCSc1nnc(-c2ccccc2)n1-c1ccccc1,-1.18% (inactive)
4,CCOc1c(OC)cccc1C(=O)NCC1(c2ccccc2)CCCC1,-1.33% (inactive)
5,COc1ccc(S(=O)(=O)N2CCOCC2)cc1NC(=O)CSc1cc(C)ccc1C,2.32% (inactive)
6,COc1ccc(C(=O)NCC(=O)N/N=C/c2cccnc2)cc1,-1.33% (inactive)
7,Cc1cccc(NC(=O)/C=C/c2ccc3c(c2)OCO3)n1,0.78% (inactive)
8,COc1ccc(OC)c(/C=C/C(=O)c2ccc3c(c2)OCO3)c1,10.8% (inactive)
9,Cc1cc(C)cc(C(=O)OCC(=O)NCCNC(=O)COC(=O)c2cc(C)cc(C)c2)c1,3.14% (inactive)
10,CCn1ccnc1CNC(=O)CC1C(=O)NCCN1CCCc1ccccc1 (stereo unspecified),-0.69% (inactive)
11,Cc1cc(=O)oc2c3c(cc(OCC(=O)N[C@H](C(=O)O)c4ccccc4)c12)OC(C)(C)CC3,18.3% (inactive)
12,Cc1ccc(OCC(=O)Nc2ccccc2Sc2ccc(Cl)cc2)c([N+](=O)[O-])n1,0.47% (inactive)
13,O=C(OCC(=O)c1cccs1)C1=COCCO1,17.6% (inactive)
14,O=C(Nc1nnc(SCc2c(Cl)cccc2Cl)s1)c1cccc([N+](=O)[O-])c1,57.2% (active)
15,NC(=O)Nc1ccc(C(=O)OCC(=O)NC2CCCc3ccccc32)cc1 (stereo unspecified),71.5% (active)
16,COc1ccc(S(=O)(=O)N2CCOCC2)cc1NC(=O)CSc1ncnc2ccccc12,0.39% (inactive)
17,CC(C)COC(=O)n1c(=O)oc2ccc(S(=O)(=O)N3CCCCC3)cc21,67.9% (active)
18,Cc1ccc2c(=O)oc(N(C)C)nc2c1,33% (active)
19,CCc1ccccc1NC(=O)c1ccc2c(c1)CCN2S(C)(=O)=O,2.6% (inactive)

row,Structure (SMILES),inhibition
1,CN(C)S(=O)(=O)c1cccc(NC(=O)COc2ccc3ccccc3c2)c1,-8.6% (inactive)
2,Cc1ccc(C)c(N2CCN(C(=O)CCc3nc4ccccc4[nH]3)CC2)c1,2.85% (inactive)
3,CC1(C)CC(=O)c2cnc3nc4ccccc4n3c2C1,-0.49% (inactive)
4,CC1CCc2c(sc3c2C2=NS(=O)(=O)CCN2C=N3)C1 (stereo unspecified),0.66% (inactive)
5,COc1cnn(-c2ccc([N+](=O)[O-])cc2)c(=O)c1Cl,5.97% (inactive)
6,CCn1ncc(Br)c1C(=O)Nc1cc(C)ccc1F,4.13% (inactive)
7,Cc1ccc(S(=O)(=O)N(Cc2cc3ccccc3[nH]c2=O)CC2CCCO2)cc1 (stereo unspecified),4.81% (inactive)
8,COC(=O)C1CCN(C(=O)c2ccc3oc(Cc4ccc(Cl)cc4)nc3c2)CC1,-2.24% (inactive)
9,O=C(OCCN1C(=O)c2ccccc2C1=O)[C@@H]1CC(O)CN1S(=O)(=O)c1ccccc1[N+](=O)[O-] (stereo partly specified),3.85% (inactive)
10,CNC(=O)C1CC(=O)N(Cc2ccc3c(c2)OCO3)C(=Nc2ccc(F)cc2)S1 (stereo unspecified),0.97% (inactive)
11,CCOc1ccc(/C=C/C(=O)N(CC)CC(=O)NCc2cccs2)cc1OC,5.35% (inactive)
12,COc1cc2c(C(=O)N3CCN(C)CC3)c(CSc3ccccc3)n(C)c2cc1Br,-5.01% (inactive)
13,CCc1ccc(C2C(C#N)=C(N)N(N3CCOCC3)C3=C2C(=O)CC(C)(C)C3)s1 (stereo unspecified),0.28% (inactive)
14,Cc1ccc(S(=O)(=O)N2CCN(CC(=O)N/N=C/c3cc([N+](=O)[O-])ccc3Cl)CC2)cc1,-3.59% (inactive)
15,CCOC(=O)c1ccc(NC(=O)CNC(=O)c2ccco2)cc1,1.1% (inactive)
16,CCOc1ccc(S(=O)(=O)N2CCCCC2)cc1NC(=O)CN1CCCC1c1cccs1 (stereo unspecified),-0.88% (inactive)
17,CCCCCC(=O)N1CCN(S(=O)(=O)c2ccc3c(c2)OCCCO3)CC1,6.58% (inactive)
18,CC(C)(C)c1ccc(/C=C2\Oc3c(ccc(O)c3CN3CCN(CCO)CC3)C2=O)cc1,82% (active)
